Experimental data reported in PubChem BioAssay.
Unmarked numbers belong to inactive results. Activity calls are given as the source filed them. Cut-off read from the data, not from the text of the source: active = fold change permeability below about 0.7 or above about 1.3; inactive = in between. Positions of bridges follow the written chain, without caps; N, C: chain ends. Non-standard residues stand in square brackets, D forms with d. Residues, ends and D or L forms follow the SMILES beside them. hArg = N=C(N)NCCCC[CH](N)C(=O)O; Mpa = O=C(O)CCS

Test: compounds altering in vitro BBB leakiness – cell-based, FITC-avidin fluorescence, HTS, primary screen (AID 1963498); note: test concentration not given here
Details: brain endothelial barrier, actives lie on both sides
For `Cc1cc(C(=O)Cn2cc(C#N)ccc2=O)c(C)n1Cc1ccccc1`, the fold change permeability was 1.7 (active).
With `CN(C)CCc1c[nH]c2ccc(Cn3cncn3)cc12` the fold change permeability was 1.
With `CCCc1c(-c2ccc(O)cc2)nn(-c2ccc(O)cc2)c1-c1ccc(O)cc1` the fold change permeability was 1.4 (active).
`Cc1cccc(Nc2ccccc2C(=O)O)c1` gave a fold change permeability of 0.9.
For `CN(C)c1ccc(/C=C2\C(=O)Nc3ccccc32)cc1`, the fold change permeability was 1.6 (active).
In the case of `O=c1c2ccccc2nc2n1CCc1c-2[nH]c2ccccc12`, the fold change permeability is reported as 1.8 (active).
For `O=C(Nc1ccc(-n2nc(C(F)(F)F)cc2C(F)(F)F)cc1)c1ccncc1F`, the fold change permeability was 1.2.
With `Cc1ccc(S(=O)(=O)N[C@@H](Cc2ccccc2)C(=O)CCl)cc1` the fold change permeability was 1.8 (active).
In the case of `Oc1cc2c(c(Cl)c1O)CCNCC2c1ccccc1` (configuration not stated), the fold change permeability is reported as 1.6 (active).
For `CCN1CCc2nc(N)oc2CC1`, the fold change permeability was 1.1.
Work on `NCCCCCC(=O)O` yielded a fold change permeability of 1.1.
With `NC(=O)C1CSSCCC(=O)NC(CCCCN=C(N)N)C(=O)NCC(=O)NC(CC(=O)O)C(=O)NC(Cc2c[nH]c3ccccc23)C(=O)N2CCCC2C(=O)N1` (configuration not stated) ([Mpa][hArg]GDWPC-NH2; disulfide 1-7; configuration not given here) the fold change permeability was 0.9.
With `Clc1ccc(N2CCN(Cc3cc4ccccn4n3)CC2)cc1` the fold change permeability was 1.3 (active).
Work on `NNCCc1ccccc1` yielded a fold change permeability of 1.1.
In the case of `N#Cc1cc([N+](=O)[O-])c2sc(C(N)=O)[n+]([O-])c2c1`, the fold change permeability is reported as 1.3 (active).
Compound `Cc1ccccc1N1C(=O)c2cc(S(N)(=O)=O)c(Cl)cc2NC1C` (configuration not stated) has a fold change permeability of 0.8.
In the case of `N[C@@H](Cc1c[nH]c2ccccc12)C(=O)O`, the fold change permeability is reported as 1.3 (active).
